# Source: PubChem BioAssay (NCI)
# The panel holds about 83,000 compounds, 20% with a hit somewhere; the sample as a whole holds those more often.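 Cells were grown in 96-well plates and exposed to the test compound at a single concentration for 48 hours; results are reported as percent growth, with values below 10 considered active.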 Unmarked numbers belong to inactive results. Calls of active or inactive are those of the source.
# Tested on: MDA-MB-231 breast
# Assay: NCI-60 one-dose screen, 48 h (100 = growth as untreated, 0 = no growth, -100 = all killed)
# Conditions: 10 µM unless noted
row,Structure (SMILES),growth
1,COc1cccc(/C=C2\Oc3cc(OCCN4CCCC4)ccc3C2=O)c1,96.3%
2,COc1ccc(-c2nc3ccc(-c4nc5ccc(N6CCN(c7ccncc7)CC6)cc5[nH]4)cc3[nH]2)cc1OC,63%
3,Cc1ccc(C2=NN3C(C2)c2cc(Br)ccc2OC32CCN(Cc3ccccc3)CC2)o1 (centres undefined),92.3%
4,COc1cc2c(cc1-c1c(C)noc1C)ncc1nc(-c3ccccn3)n([C@H](C)COC(F)F)c12,41.2%
5,Cc1oc(-c2ccc(Cl)cc2Cl)cc1C(=O)Nc1nccs1,83.2%
6,COc1ccc2c(c1)c(-c1nonc1-c1cn(C)c3ccccc13)cn2C,28.4%
7,COC(=O)c1ccc(NC(=O)c2ccc(-c3cccc([N+](=O)[O-])c3)o2)cc1,90.3%
8,COc1cccc(C2=NN3C(C2)c2cc(Br)cc(OC)c2OC32CCN(Cc3ccccc3)CC2)c1 (centres undefined),109%
9,O=C1c2cc3c(cc2-c2c1c1cc(F)c(F)cc1c(=O)n2CCCn1ccnc1)OCO3,13.9%
10,Cc1ccc2c(C(C[N+](=O)[O-])c3ccccc3F)c(-c3ccccc3)[nH]c2c1 (centres undefined),61.4%
11,Cc1ccccc1COc1ccc(-c2onc(C)c2-c2ccc(Cl)cc2)cc1,90.8%
12,COC[C@H](C)n1c(C2CCOCC2)nc2cnc3cc(-c4c(C)noc4C)c(OC)cc3c21,55.4%
13,C#CCOc1ccc2ncnc(NCc3cccc(NC(=O)CCl)c3)c2c1,45.3% [8.25 µM]
14,COc1cc(-c2nn(C)nc2-c2cc3ccccc3s2)cc(OC)c1OC,37.7%
15,O=C1NC(=S)N[C@H]1CC(=O)n1cnc2ccccc21,101%
16,O=S(=O)(Nc1ccc(I)cc1F)c1ccc(-c2cnc(C3CC3)o2)cc1,61%
17,CC[C@@H](C(=O)[C@@H](C)[C@@H](O)[C@H](C)[C@@H]1O[C@@H]([C@@H](CC)C(=O)O)CC[C@@H]1C)[C@H]1OC2(C=C[C@@H](O)[C@]3(CC[C@@](C)([C@H]4CC[C@](O)(CC)[C@H](C)O4)O3)O2)[C@H](C)C[C@@H]1C (some centres undefined),-39% (active)

row,Structure (SMILES),growth
1,CCOC(=O)c1csc(NC(=O)COc2cccc(/C=C3\CSc4ccccc4C3=O)c2)n1,59.2%
2,CN1CCN(c2ccc3nc(-c4ccc(OCCCCN5CCN(CCCCN6C(=O)c7cccc8cccc(c78)C6=O)CC5)cc4)[nH]c3c2)CC1,62.7%
3,Cc1ncc(C(=O)Nc2ccc(CN3CCN(C)CC3)c(C(F)(F)F)c2)cc1C#Cc1cnc2cccnn12,-1.12% (active)
4,Cc1nc2c3c(-c4ccccc4)c(-c4ccccc4)oc3ncn2n1,83.3%
5,O=C(N/N=C/c1ccccc1O)c1ccccc1Nc1ccnc(C(F)(F)F)c1,40.4%
6,COC(=O)[C@]12CCC(C)(C)C[C@H]1[C@H]1C(=O)C[C@@H]3[C@@]4(C)c5c([nH]c6ccccc6c5=O)C(C)(C)[C@@H]4CC[C@@]3(C)[C@]1(C)CC2,86.4%
7,COc1ccc(-c2n[nH]nc2-c2csc3ccccc23)cc1OC,35.6%
8,O=C1c2ccccc2C(=O)c2c(N=Nc3[nH]c(=S)[nH]c3O)cccc21,40.3%
9,Cn1c(NCCc2ccc(O)c(O)c2)nc2c1c(=O)n(Cc1ccc(Br)cc1)c(=O)n2C,69.2%
10,Cc1ccc(/C=C2\SC(=S)N(CC(=O)NCCCN3CCOCC3)C2=O)cc1,91.9%
11,Cc1ccc(C2Oc3ccccc3C3CC(c4cccs4)=NN32)cc1 (centres undefined),91.3%
12,C=CC(=O)Nc1cccc(-c2nc(SC)nc(NCCc3ccc(OC)c(OC)c3)c2C#N)c1,64.1%
13,Cc1nc(/N=C(\N)NC(=O)Nc2cccc([N+](=O)[O-])c2)sc1C,98.8%
14,COc1ccc(-n2nc(C)c3c(Nc4ccc(NC(=O)Nc5ccc(Cl)c(C(F)(F)F)c5)cc4)ncnc32)cc1,-25% (active)
15,O=C(/C=C/c1cccc([N+](=O)[O-])c1)c1ccc(O)c(CN2CCN(c3cc4c(cc3F)c(=O)c(C(=O)O)cn4C3CC3)CC2)c1,54.4%
16,CCC([N+](=O)[O-])S(=O)(=O)c1ccc(C)cc1 (centres undefined),103%
17,Cc1cn2c(/C=C3/C(=O)Nc4c3ccc3ccccc43)c(C(F)(F)F)nc2s1,38.1%
